Composite z-score and z-score data for three compounds are collected here from PubChem BioAssay.

Assay [1] in a line: binders of probe aFSTL3 on microarray, primary screen, stem cell growth factor project, biochemical, small-molecule microarray, fluorescence 635/667 (AID 1064).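 Further: measures binding of the biotinylated anti-FSTL3 antibody to printed compounds.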 The settings on record: higher = more signal.
A short description of assay [2]: binders from COS7 lysate, DM2A8 probe, primary screen, torsin A project, cell lysate, small-molecule microarray, fluorescence 635/667 (AID 1065). The settings on record: higher = more signal, COS7 lysate expressing mutant human TOR1A.
A short description of assay [3]: binders of probe aFGF2 on microarray, primary screen, stem cell growth factor project, biochemical, small-molecule microarray, fluorescence 635/667 (AID 1067).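 Further: measures binding of biotinylated aFGF2 protein to printed compounds on slides; z-score merges feature fluorescence and signal-to-noise across triplicate slides.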 The settings on record: higher = more signal.
The nature of assay [4]: binders of probe aFGF10 on microarray, primary screen, stem cell growth factor project, biochemical, small-molecule microarray, fluorescence 635/667 (AID 1071).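 Further: score merges 667 nm spot intensity and signal to noise from triplicate slides.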 The note with it: higher = more signal.
In assay [5] the target is Neurogenic locus notch homolog protein 2 (Homo sapiens) (UniProt Q04721). As to the kind of experiment: Notch2 binders on small-molecule microarrays, primary screen, biochemical, small-molecule microarray, 635 nm fluorescence, stem cell growth factors (AID 1073). The settings on record: Notch2 binding, higher = more signal.
In assay [6] the target is Pro-neuregulin-1, membrane-bound isoform (Homo sapiens) (UniProt Q02297). As to the kind of experiment: NRG1 binders on small-molecule microarrays, primary screen, psychiatric disease protein project, biochemical, small-molecule microarray, fluorescence 635/667 (AID 1075).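 Further: score combines 667 nm spot fluorescence with signal to noise.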 The settings on record: NRG1 binding, 635 nm fluorescence, higher = more signal.
Sequence of Pro-neuregulin-1, membrane-bound isoform (Homo sapiens) (Q02297 whole entry, looked up, the tested form may be a part, canonical isoform): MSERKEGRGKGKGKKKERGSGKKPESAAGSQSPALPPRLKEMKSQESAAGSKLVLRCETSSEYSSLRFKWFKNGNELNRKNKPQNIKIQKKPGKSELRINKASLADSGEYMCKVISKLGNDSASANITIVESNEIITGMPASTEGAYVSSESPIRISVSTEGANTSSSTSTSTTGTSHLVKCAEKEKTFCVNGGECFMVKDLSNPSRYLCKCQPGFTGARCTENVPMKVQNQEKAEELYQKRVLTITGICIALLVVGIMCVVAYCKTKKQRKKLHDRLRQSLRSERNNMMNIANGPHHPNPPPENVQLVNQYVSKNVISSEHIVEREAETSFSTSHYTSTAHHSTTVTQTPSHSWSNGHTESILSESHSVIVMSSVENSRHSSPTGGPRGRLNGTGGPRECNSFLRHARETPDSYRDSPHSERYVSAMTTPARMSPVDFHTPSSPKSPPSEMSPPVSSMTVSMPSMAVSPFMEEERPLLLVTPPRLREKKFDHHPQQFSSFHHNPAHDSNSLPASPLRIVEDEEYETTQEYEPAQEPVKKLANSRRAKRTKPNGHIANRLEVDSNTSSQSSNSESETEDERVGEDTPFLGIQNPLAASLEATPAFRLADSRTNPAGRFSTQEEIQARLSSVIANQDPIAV
For assay [7], the system named is Neuregulin-1 EGF-like domain. As to the kind of experiment: binders of neuregulin-1 EGF-like domain, primary screen, biochemical, small-molecule microarray, 635 nm fluorescence (AID 1081).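 Further: binding of the protein to compounds printed on small-molecule microarray slides.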 The settings on record: small-molecule microarray binding, higher = more signal.
Assay [8] in a line: FRG1 promoter luciferase signal modulators, primary screen, FRG1 inhibition for FSHD, cell-based, C2C12 myotubes, firefly/Renilla luciferase, luminescence (AID 1084). The note with it: higher = more signal, called active from +8 up or from −8 down.
The nature of assay [9]: binders of probe aFST on microarray, primary screen, stem cell growth factor project, biochemical, small-molecule microarray, fluorescence 635/667 (AID 1086).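 Further: score merges 667 nm fluorescence with signal-to-noise of each printed compound spot.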 The settings on record: higher = more signal.
Assay [10] can be described thus: binders of probe aHhip on microarray, primary screen, stem cell growth factor project, biochemical, small-molecule microarray, fluorescence 635/667 (AID 1087).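 Further: score merges spot fluorescence at 667nm with spot signal to noise ratio.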 The settings on record: higher = more signal.
The subject of assay [11] is PRMT1 (protein arginine N-methyltransferase 1). As to the kind of experiment: PRMT1 binders on small-molecule microarrays, primary screen, biochemical, small-molecule microarray, 635 nm fluorescence (AID 1088).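 Further: binding of Prmt1 protein to compounds spotted on small-molecule microarray slides.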 The note with it: small-molecule microarray binding, higher = more signal.
Assay [12] is described as follows: yeast growth modulation, basal conditions, primary screen, YJM789 clinical isolate, OD600, 24 h (AID 1089).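 Further: growth of clinical yeast isolate S. cerevisiae YJM 789 seeded 1000 cells per well; test concentration not given here.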 The note with it: S. cerevisiae YJM789 growth, higher = more signal, called active from +8 up or from −8 down.
Assay [13] in a line: fission yeast growth modulation, primary screen, strain 972, OD600, 24 h, no modulator (AID 1090).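 Further: basal condition with compound alone and no growth modifier present; test concentration not given here.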 The note with it: S. pombe 972 growth, higher = more signal, called active from +8 up or from −8 down.
Assay [14] in a line: S. cerevisiae growth modulation with rapamycin, primary screen, strain BY4716, OD600, 96 h (AID 1091). Further: test concentration not given here. The settings on record: higher = more signal, called active from +8 up or from −8 down.
Assay [15] deals with Torsin-1A-interacting protein 2 (Homo sapiens) (UniProt Q8NFQ8). As to the kind of experiment: LULL1 binders on small-molecule microarray, primary screen, cell lysate, human LULL1 lysate, 635/667 nm fluorescence (AID 1092).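 Further: probe is lysate of COS7 cells overexpressing human LULL1; score merges per-feature 667 nm fluorescence with signal-to-noise.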 The settings on record: hLULL1 lysate binding, 635 nm fluorescence, higher = more signal.
Sequence of Torsin-1A-interacting protein 2 (Homo sapiens) (Q8NFQ8 whole entry, looked up): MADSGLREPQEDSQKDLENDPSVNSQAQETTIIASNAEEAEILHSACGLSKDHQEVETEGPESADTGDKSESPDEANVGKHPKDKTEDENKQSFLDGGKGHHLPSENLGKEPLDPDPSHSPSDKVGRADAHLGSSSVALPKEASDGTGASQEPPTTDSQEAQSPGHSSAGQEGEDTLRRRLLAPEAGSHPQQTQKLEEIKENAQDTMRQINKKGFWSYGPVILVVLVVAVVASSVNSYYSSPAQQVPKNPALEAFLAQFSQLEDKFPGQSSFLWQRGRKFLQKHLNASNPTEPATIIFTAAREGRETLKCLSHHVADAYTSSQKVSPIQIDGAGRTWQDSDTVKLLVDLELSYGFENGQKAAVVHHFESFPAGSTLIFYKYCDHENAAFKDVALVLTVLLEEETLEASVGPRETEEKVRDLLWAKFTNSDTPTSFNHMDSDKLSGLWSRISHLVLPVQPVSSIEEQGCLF
Assay [16] in a line: E. coli growth modulation, two-sided OD650, primary screen, E. coli filamentation project, strain DRC41, 24 h (AID 1093).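 Further: MC1000 strain lacking acrAB efflux and sulA so SOS filamentation is blocked; test concentration not given here.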 The note with it: OD650, 24 h, higher = more signal, called active from +8 up or from −8 down.
Assay [17] can be described thus: small-molecule microarray binders of probe aLefty2, primary screen, biochemical, biotinylated probe, 635/667 nm fluorescence (AID 1094).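 Further: score merges spot fluorescence near 667 nm with spot signal-to-noise ratio.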 The note with it: higher = more signal.
The test system of assay [18] is Noggin (protein binding on small-molecule microarray). As to the kind of experiment: Noggin binders on small-molecule microarray, primary screen, biochemical, 635/667 nm fluorescence (AID 1095).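 Further: score merges 667 nm feature fluorescence with signal to noise over triplicate slides.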 The note with it: 635 nm fluorescence, higher = more signal.
In assay [19] the target is Neurogenic locus notch homolog protein 3 (Homo sapiens) (UniProt Q9UM47). As to the kind of experiment: NOTCH3 binders on small-molecule microarray, primary screen, biochemical, 635/667 nm fluorescence (AID 1096). The settings on record: NOTCH3 binding, 635 nm fluorescence, higher = more signal.
Sequence of Neurogenic locus notch homolog protein 3 (Homo sapiens) (Q9UM47 whole entry, looked up): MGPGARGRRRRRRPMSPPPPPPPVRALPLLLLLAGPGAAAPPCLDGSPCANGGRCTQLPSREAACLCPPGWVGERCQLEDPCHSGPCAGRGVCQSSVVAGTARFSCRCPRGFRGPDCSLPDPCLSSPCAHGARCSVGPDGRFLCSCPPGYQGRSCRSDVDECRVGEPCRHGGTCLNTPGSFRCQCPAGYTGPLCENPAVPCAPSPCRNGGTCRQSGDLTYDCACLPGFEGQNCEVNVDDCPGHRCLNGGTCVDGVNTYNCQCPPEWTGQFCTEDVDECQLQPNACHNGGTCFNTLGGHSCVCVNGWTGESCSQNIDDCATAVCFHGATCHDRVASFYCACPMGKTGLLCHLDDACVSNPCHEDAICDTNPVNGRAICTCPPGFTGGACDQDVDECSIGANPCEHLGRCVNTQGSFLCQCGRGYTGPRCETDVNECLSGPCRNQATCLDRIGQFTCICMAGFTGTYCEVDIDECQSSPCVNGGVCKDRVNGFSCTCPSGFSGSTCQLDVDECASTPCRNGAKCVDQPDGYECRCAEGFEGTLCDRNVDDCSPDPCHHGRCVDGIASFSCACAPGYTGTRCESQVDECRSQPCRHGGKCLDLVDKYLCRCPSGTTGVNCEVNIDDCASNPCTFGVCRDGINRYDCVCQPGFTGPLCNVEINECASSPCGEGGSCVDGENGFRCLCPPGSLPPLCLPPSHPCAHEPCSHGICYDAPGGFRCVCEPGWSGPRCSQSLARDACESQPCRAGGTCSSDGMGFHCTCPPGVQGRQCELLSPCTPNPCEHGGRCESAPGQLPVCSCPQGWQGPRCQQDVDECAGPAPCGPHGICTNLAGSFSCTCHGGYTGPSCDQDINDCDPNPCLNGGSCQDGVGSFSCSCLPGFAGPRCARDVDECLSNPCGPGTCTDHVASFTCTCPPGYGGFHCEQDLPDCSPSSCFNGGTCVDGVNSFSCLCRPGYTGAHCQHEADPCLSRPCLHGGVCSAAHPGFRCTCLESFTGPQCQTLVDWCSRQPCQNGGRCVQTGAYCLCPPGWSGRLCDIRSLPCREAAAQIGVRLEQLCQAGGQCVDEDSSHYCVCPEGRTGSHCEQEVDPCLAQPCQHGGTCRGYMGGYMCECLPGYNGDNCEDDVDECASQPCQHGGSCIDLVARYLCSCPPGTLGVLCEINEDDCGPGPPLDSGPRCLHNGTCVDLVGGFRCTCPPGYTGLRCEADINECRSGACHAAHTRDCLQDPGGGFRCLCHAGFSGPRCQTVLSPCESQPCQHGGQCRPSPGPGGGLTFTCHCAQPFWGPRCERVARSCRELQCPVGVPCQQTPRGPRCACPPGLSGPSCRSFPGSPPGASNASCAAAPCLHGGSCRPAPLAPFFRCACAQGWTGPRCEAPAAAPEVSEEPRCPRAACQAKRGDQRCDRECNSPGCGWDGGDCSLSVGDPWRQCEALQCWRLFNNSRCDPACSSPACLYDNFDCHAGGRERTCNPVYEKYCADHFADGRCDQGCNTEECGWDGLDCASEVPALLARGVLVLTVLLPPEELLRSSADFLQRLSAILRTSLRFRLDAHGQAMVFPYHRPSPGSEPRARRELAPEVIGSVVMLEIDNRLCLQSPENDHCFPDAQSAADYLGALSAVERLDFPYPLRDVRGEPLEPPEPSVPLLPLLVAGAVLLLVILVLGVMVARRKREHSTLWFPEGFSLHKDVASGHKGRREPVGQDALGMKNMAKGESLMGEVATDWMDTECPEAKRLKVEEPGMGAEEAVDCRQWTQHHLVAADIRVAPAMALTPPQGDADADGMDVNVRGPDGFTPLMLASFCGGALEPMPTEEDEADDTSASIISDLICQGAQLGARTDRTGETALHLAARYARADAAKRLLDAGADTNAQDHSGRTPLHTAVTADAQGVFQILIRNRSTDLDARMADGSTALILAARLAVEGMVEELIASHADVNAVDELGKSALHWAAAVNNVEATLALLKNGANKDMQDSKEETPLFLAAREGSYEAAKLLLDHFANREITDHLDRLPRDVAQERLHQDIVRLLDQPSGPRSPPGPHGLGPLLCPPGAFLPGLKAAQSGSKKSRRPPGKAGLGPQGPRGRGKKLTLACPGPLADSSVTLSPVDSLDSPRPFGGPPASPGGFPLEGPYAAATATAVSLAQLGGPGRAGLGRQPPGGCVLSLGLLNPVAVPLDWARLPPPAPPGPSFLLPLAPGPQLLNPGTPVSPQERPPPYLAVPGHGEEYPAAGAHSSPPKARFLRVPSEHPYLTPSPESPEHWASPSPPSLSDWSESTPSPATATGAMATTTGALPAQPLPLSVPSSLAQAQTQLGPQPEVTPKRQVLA
Assay [20] is described as follows: small-molecule microarray binders of probe aEGFR, primary screen, biochemical, biotinylated probe, 635/667 nm fluorescence (AID 1097).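 Further: probe is a biotinylated anti-EGFR antibody binding compounds printed on slides; score combines fluorescence near 667 nm and signal to noise of each spot.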 The settings on record: higher = more signal.

The source made the active and inactive calls.

With `COc1ccccc1CN1C(=O)c2ccccc2[C@@H](C(=O)NCC(C)C)[C@@H]1c1ccc(CO)cc1`, the composite z-score in assay [1] was 0.482; in [2] it was -0.117; in [3] it was 0.0342; in assay [4] it was -0.0779; in [5], 1.07; in assay [6] it was 0.869. Moreover, the composite z-score was 0.7 in [7]; 0.0346 in assay [9]; -0.0994 in assay [10]; -0.106 in assay [11]; 2.18 in [15]; -0.0042 in assay [17]. Moreover, the composite z-score in [18] is -0.081; in assay [19], -0.222; in assay [20] it was -0.0398. Besides, the z-score in assay [8] was -1.97 (inactive); in assay [12], 0.444 (inactive); in assay [13], -0.288 (inactive); in assay [14], 0.125 (inactive); in [16], 0.0616 (inactive).

For `C=CC[C@]1(C(=O)NCC(O)CO)N=C(c2ccc(OCCCO)cc2)O[C@H]1c1ccccc1N=[N+]=[N-]` (stereo not given in full), the composite z-score in [1] is 0.227; in assay [2], -0.444; in assay [3] it was 0.0649; in assay [4], 0.154; in assay [5], 0.323; in assay [6], 1.8. The composite z-score was determined as 1.11 in assay [7]; 0.375 in [9]; 0.23 in assay [10]; 1.03 in assay [11]; 3.31 in [15]; 0.406 in assay [17]. Besides, the composite z-score in assay [18] is -0.0496; in assay [19], -0.0588; in assay [20] it was -0.142. The z-score in assay [8] is 1.25 (inactive); in [12] it was -0.285 (inactive); in [13], -0.529 (inactive); in assay [14] it was -0.325 (inactive); in [16], 0.346 (inactive).

In the case of `CC(C)CCC[C@@H](C)[C@H]1CC[C@@]2(C)C3=C(CC[C@]12C)[C@@]1(C)CC[C@H](OC(=O)c2ccc(N)cc2)C(C)(C)C1CC3` (stereo not given in full), the composite z-score in [1] was -0.219; in assay [2], 0.481; in assay [3], -0.145; in assay [4], 0.448; in assay [5] it was 0.558; in [6], -0.0202. Also, the composite z-score in assay [7] was 0.649; in [9], 0.0576; in assay [10], -0.406; in [11] it was 0.68; in assay [15], -0.0362; in assay [17], -0.19. Moreover, the figures for the composite z-score in assay [18], in assay [19] and in assay [20] were 0.434, 0.614 and -0.0238, respectively. The z-score in [8] is -1.35 (inactive); in assay [12], -1.77 (inactive); in assay [13] it was -1 (inactive); in assay [14] it was -0.246 (inactive); in [16] it was 2.78 (inactive).
